Rows were chosen to be rich in hits. Some 3% of all compounds tested hit in one or more screens of this group.
IMPase cell inh = cell-permeable inhibitors of inositol monophosphatase (IMPase); P97697; CHO-M1 cells, IP1 accumulation, HTRF TR-FRET ratio; inhibition (IP1 accumulation), % at 46.1 µM; 120,000 tested, under 10 active; AID 901; active means well fitted curve in the direction sought with a large enough effect in the signal ratio, not every such curve was filed as active; inconclusive means small, poorly fitted or top-dose-only effect, or a change in a side signal; inactive means no such curve, though single readings can be large or run the other way; the % refers to the signal ratio;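 further: cells stimulated with carbachol in lithium chloride buffer; plate controls were DMSO basal wells for no effect and reference inhibitor wells for full effect; higher means more IMPase inhibition seen as more IP1 and lower FRET ratio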
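Carbachol-driven Gq signalling in CHO-M1 cells (2000/well) generates IP1. Compounds that block IMPase raise IP1 and so reduce the FRET signal from Eu-anti-IP1 and d2-IP1 after a 10 min room-temperature lysis.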
ALOX15B inhib = blocks human 15-lipoxygenase 2 activity. O15296. 110,000 compounds, 0.56% hits. AID 881. Potency, µM (titrated, usually from 57.1 µM), inactives show at the top dose activity change, negative = inhibition, most hits filed as inhibitors. purified 15hLO-2, xylenol orange hydroperoxide absorbance; further: potency means the concentration at half of the fitted maximal effect; nearly all actives have a fitted effect of over 60% in size
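Purified human 15hLO-2 (50 nM) preincubated 15 min with compound, then 45 uM arachidonic acid for 90 min at RT in 25 mM Hepes pH 7.5, 0.01% Triton X-100. Hydroperoxide detected by Fe-xylenol orange; 573/405 nm absorbance ratio.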
ALOX12 inhib = 12-hLO (ALOX12) enzyme inhibition; P18054; Potency, µM (doses to about 57.1 µM), without a hit: at the top dose activity change, negative = inhibition, actives largely listed as inhibitors; AID 1452; purified 12-hLO, xylenol orange hydroperoxide absorbance; 150,000 compounds, 0.12% hits; further: potency means the concentration at half of the fitted maximal effect; nearly all actives have a fitted effect of over 55% in size
Target sequence (P18054 whole entry, looked up): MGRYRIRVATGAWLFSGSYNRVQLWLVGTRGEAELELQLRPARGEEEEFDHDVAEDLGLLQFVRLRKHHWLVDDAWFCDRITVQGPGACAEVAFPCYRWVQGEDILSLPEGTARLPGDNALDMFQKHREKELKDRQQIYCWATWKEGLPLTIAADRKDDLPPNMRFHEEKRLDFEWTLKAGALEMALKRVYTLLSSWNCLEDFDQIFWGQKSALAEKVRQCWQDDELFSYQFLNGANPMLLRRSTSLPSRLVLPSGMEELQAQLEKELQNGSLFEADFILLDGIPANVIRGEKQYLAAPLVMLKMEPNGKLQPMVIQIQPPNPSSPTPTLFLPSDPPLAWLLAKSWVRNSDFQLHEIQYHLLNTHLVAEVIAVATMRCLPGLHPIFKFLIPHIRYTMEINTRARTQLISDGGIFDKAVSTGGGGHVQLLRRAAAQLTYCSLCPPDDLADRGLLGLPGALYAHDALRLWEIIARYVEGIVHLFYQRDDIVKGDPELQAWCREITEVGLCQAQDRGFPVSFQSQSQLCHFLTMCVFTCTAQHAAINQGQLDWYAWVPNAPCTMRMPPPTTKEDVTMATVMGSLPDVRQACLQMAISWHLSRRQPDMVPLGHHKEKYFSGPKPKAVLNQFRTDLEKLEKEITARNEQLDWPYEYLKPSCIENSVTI
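Purified human 12hLO (150 nM final) was preincubated with compounds for 15 min at room temperature in 25 mM Hepes pH 7.0, 0.01% Triton X-100, then reacted with 40 uM arachidonic acid for 30 min. Hydroperoxide was detected with ferrous iron/xylenol orange.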
PNC assembly inh = blocks assembly of the perinucleolar compartment. PC3M PTB-GFP, PNC prevalence imaging, 16 h; active compounds read low. activity change (PNC), negative = inhibition, % at 10 µM. 140,000 compounds, 3.1% hits. AID 2417;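 active means readout at or below -70, meaning at least 70% loss of cells showing the perinucleolar compartment, a nuclear body marking cancer cells; inconclusive means readout between -30 and a set limit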;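 further: plate controls were DMSO wells for no effect and camptothecin positive control wells for full effect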
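Read-out is percentage of cells bearing a perinucleolar compartment, from automated 20x imaging of fixed, Hoechst-stained PC3M PTB-GFP cells. Cells were seeded 4 h, then exposed 16 h to compound (23 nl of library stock) in duplicate plates.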
Numbers without * were called inactive; ? = inconclusive; . = not tested or not shown; [ ] = remark or other dose. Unless noted, the call rests on the fitted dose curve; in most records, active means well fitted curve in the direction sought with a large enough effect; inconclusive means small, poorly fitted or top-dose-only effect, or another doubt; inactive means no such curve, though single readings can be large; an effect the other way counts as inactive or inconclusive. Unless noted, on the % scale 0 is the no-effect control and ±100 the full control effect.

SMILES	IMPase cell inh	ALOX15B inhib	ALOX12 inhib	PNC assembly inh
COC(=O)c1cc(NC(=O)CC2SC(=Nc3ccccc3)N(CCc3c[nH]c4ccccc34)C2=O)cc(C(=O)OC)c1 (configuration not stated)	-5	-7%	-16%	-20
CCOC(=O)c1cc(-c2ccc(/C=C3/C(=O)NC(=O)C(C#N)=C3C)o2)ccc1Cl	-5	25µM*	-20%	-13
Cc1nc2ccccn2c1C(=O)/C=C/c1ccc(F)cc1	1	14%	-8%	-95*
COc1ccc(C)cc1NC(=O)Cn1cnc2sc(C)c(S(=O)(=O)N3CCOCC3)c2c1=O	-8	.	-3%	-100*
O=C(CSc1nnc(-c2cccnc2)n1-c1ccccc1)Nc1ccccc1	-9	.	6%	-100*
CCN(CC)c1ccc(/C=C(/C#N)C(=O)NCc2ccccc2)o1	.	.	-11%	-90*
Cc1cc(C(=O)Nc2nc3c(s2)CCCC3)no1	4	2%	1%	-107*
CCOC(=O)N1CCN(C(=O)CN(C2CCCCC2)S(=O)(=O)c2c(C)cc(C)cc2C)CC1	7	-5%	-4%	26
Clc1ccc(OCCCNCc2ccccc2)c(Br)c1	0	78%	-5%	-89*
CC(C)c1ccc(O)c(O)c(=O)c1 (tested in a mixture with another compound)	.	4µM*	?	.
Nc1ccc(C(=O)Nc2ccco2)cc1	3	.	-1%	-100*
Nc1nc(CN2CCC(Cc3ccccc3)CC2)nc(Nc2ccccc2)n1	3	48%	7%	-105*
CC(C)CN(CCCNC(=O)CC1Oc2ccccc2NC1=O)CC(C)C (configuration not stated)	11[1.84 µM]	4%[11.4 µM]	0%	43
O=S(=O)(c1ccccc1)N1CCC2(CCN(C(c3ccccc3)c3ccccc3)CC2)CC1	.	17%	-2%	.
CCOC(=O)Cn1nc(Cc2ccccc2)c2ccccc2c1=O	-3	-1%	-1%	?
Cc1ccccc1NC(=O)/C(C#N)=C\c1cccnc1	22	-8%	-3%	-82*
CCOC(=O)c1c(N)nn(C(=O)CC)c1-c1ccccc1	4	.	3%	-100*
O=C(Nc1nncs1)c1cccnc1Cl	.	.	0%	?
O=C(CSc1nnc(-c2ccncc2)o1)Nc1ccccc1Cl	0	7%	-3%	-90*
Cc1ccc(C(=O)NC(=S)Nc2ccc(Oc3ccc(Cl)cc3)cc2)cc1	17	13µM*	-8%	23
Cc1ccc(-c2cc(C(=O)N3CCN(c4ccc(F)cc4)CC3)c3ccccc3n2)o1	2	13µM*	-14%	?
CC(=O)O[C@]12CC[N@+]3(C)CCCC[C@@H]3[C-]1Nc1ccccc12	.	-1%[11.4 µM]	0%[11.4 µM]	.
O=C(NCc1cccnc1)c1cccc2c1C(=O)N(C1CCCCC1)C2	5	.	0%	-100*
Cc1cc(Cl)ccc1OC(C)C(=O)Nc1ccccc1N1CCOCC1 (configuration not stated)	7	2%	-5%	-104*
O=C(CCNS(=O)(=O)c1cccs1)NCc1ccco1	-2	-1%	-7%	6
SMILES	IMPase cell inh	ALOX15B inhib	ALOX12 inhib	PNC assembly inh
C=C(C)CC1Nc2ccccc2NC1CC(=C)C (configuration not stated)	23	25µM*	-27%	27
CCCn1c(SCC(=O)Nc2nnc(C(C)C)s2)nc2c1c(=O)n(C)c(=O)n2C	10	-6%	1%	-7
N#CCCn1c(=O)c(CCc2ccccc2)nc2cnc(Oc3cccc(Cl)c3)nc21	.	-8%	-6%	.
CCn1c2ccccc2c2cc(N=C3SC(CC(=O)Nc4ccccc4OC)C(=O)N3CCOC)ccc21 (configuration not stated)	.	.	-12%	-98*
O=C(Cn1[nH]c(=O)c2ccccc2c1=O)NC1CCCCCC1	8	4%	-4%	-86*
Cc1cc(-c2ccccc2)nc2cc(C(=O)Nc3cc(C(F)(F)F)ccc3Cl)nn12	-5	.	.	.
N#CC1=C(N)Oc2cc(O)ccc2C1c1ccncc1 (configuration not stated)	-3	-1%	-2%	?
Cc1cc2ccccn2c1C(=O)c1ccncc1	5	-6%	-6%	48
CC(C)(C)NC(=O)CSc1nncn1NCc1cccc2ccccc12	8	-1%	3%	44
Cc1ccc(C(=O)Nc2cc(Cl)ccc2OC(=O)c2ccc(C)cc2)cc1	4	-13%	1%	77
Cc1cc(C)n2cc(CSCc3ccccc3)nc2n1	-3	.	6%	-89*
Cc1cc(C(=O)Nc2nnc(-c3ccccc3)s2)no1	2	6%	0%	-98*
Cc1occc1-c1n[nH]c(=S)n1CC(C)C	-2	.	0%	-94*
Cc1cccc(NC(=O)c2cnc3n(c2=O)CCS3)c1	-16	.	-1%	19
CCC(C(=O)OCC(=O)Nc1ccc(SC(F)F)cc1)c1ccccc1 (configuration not stated)	11	.	-8%	?
COCCNc1nc(C(C)(C)C)nc2c1nnn2Cc1ccccc1Cl	5	2%	-4%	-102*
COC(=O)c1ccc2c(c1)C(C)(C)C(/C=C/c1ccc(OC)c(OC)c1OC)=[N+]2C	9	13µM*	?	17
O=C(COC(=O)c1ccc(S(=O)(=O)NCc2ccco2)cc1)Nc1ccccc1OC(F)F	4	1%	-8%	-101*
O=C(COc1ccccc1)NCC(=O)N/N=C/c1ccco1	.	.	-5%	-121*
O=C(NC(=S)Nc1ccccc1N1CCOCC1)c1ccc(-c2cccc(Cl)c2)o1	-8	.	-8%	-11
CCC(=O)Nc1c(C)cc(C)cc1Cl	-2	-9%	-1%	?
CC(NCCc1ccc(O)cc1)C(O)c1ccc(O)cc1 (configuration not stated)	.	14%	-1%	-4
O=C(NCCCn1ccnc1)c1cc(-c2ccc3c(c2)OCO3)on1	-1	20%	-10%	-91*
COc1nc2ccccc2c(=O)n1OCC(C)C	8	-7%	-1%	-82*
CCc1ccc(NC(=O)C(C)OC(=O)c2cccc(S(=O)(=O)N3CCc4ccccc4C3)c2)cc1 (configuration not stated)	-10	.	1%	30
CCCC1(C)Nc2ccccc2-c2nc3ccccc3n21 (configuration not stated)	-14	0%	-7%	-82*
COc1ccc(OC)c(/C=N\NC(=O)c2ccc(=O)n(C)c2)c1	1	.	-4%	-17

Assay outcomes from PubChem BioAssay.
